Screens: PubChem BioAssay, National Center for Advancing Translational Sciences (NCATS)
FEN1 inh = human FEN1 inhibition; P39748; Recombinant FEN1 flap cleavage, fluorescence, 15 min; Potency, µM (top dose mostly 114 µM), for the others: at the highest dose activity change, negative = inhibition, hits mostly inhibitors; 390,000 compounds, 0.35% hits; AID 588795; further: on the % scale 0 is the no-effect control and ±100 the full control effect; nearly all actives have a fitted effect of over 65% in size
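Enzyme 10 nM, 15 min RT preincubation with compound; start with substrate 50 nM final; reads at 0 and 15 min; qHTS titration, four-parameter Hill fit.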
POLH inh = blocks human DNA polymerase eta activity; Q9Y253; recombinant Pol eta, fluorescent DNA replication assay; Potency, µM (titrated, usually from 114 µM), inactives show top-dose activity change, negative = inhibition, most hits filed as inhibitors; 390,000 compounds, 1.2% hits; AID 588591; further: on the % scale 0 is the no-effect control and ±100 the full control effect
Target sequence (Q9Y253 whole entry, looked up): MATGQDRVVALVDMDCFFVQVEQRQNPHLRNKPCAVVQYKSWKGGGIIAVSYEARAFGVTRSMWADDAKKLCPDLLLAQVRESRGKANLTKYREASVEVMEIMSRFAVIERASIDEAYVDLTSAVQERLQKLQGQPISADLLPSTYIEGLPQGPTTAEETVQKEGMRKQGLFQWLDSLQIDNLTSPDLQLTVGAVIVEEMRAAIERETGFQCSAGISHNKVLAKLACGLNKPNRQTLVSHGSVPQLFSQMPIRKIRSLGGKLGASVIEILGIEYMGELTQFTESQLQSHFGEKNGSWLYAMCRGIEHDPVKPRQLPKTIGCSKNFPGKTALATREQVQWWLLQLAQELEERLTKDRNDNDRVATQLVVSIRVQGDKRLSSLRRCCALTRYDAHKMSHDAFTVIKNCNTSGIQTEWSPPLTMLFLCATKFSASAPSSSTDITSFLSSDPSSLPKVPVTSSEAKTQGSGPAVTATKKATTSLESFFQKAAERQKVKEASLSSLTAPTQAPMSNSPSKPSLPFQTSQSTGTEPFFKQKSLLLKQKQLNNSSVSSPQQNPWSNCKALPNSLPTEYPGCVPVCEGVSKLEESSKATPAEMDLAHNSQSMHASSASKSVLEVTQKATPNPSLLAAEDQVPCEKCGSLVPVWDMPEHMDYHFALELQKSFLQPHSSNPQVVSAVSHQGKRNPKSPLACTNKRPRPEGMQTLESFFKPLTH
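Fluorescent replication assay: 50 nM final substrate added after a 15 min room-temperature compound preincubation with 10 nM enzyme. Signal taken at 0 min and again at 10 min.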
POLB inh = DNA polymerase beta (human) inhibition. Pol beta primer extension/strand displacement, fluorescence kinetic. 340,000 compounds, 1.3% hits. Potency, µM (highest dose often 114 µM), for inactives: at the top dose activity change, negative = inhibition, usual class: inhibitors. P06746; further: on the % scale 0 is the no-effect control and ±100 the full control effect
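Reaction started by 50 nM substrate onto compound-treated Pol beta (10 nM, 15 min preincubation, room temperature); plates read at 0 min and 10 min. Normalized concentration-effect data fitted by four-parameter Hill equation.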
POLK inh = DNA polymerase kappa (human) inhibition. Q9UBT6. purified Pol kappa, fluorescent DNA synthesis assay, 10 min. Potency, µM (doses to about 107 µM), inactives show top-dose activity, negative = inhibition, most hits filed as inhibitors. 400,000 compounds, 0.53% hits; further: on the % scale 0 is the no-effect control and ±100 the full control effect
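50 nM final substrate added after 15 min RT preincubation of 10 nM Pol kappa with compound; fluorescence read at 0 and 10 min.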
WRN inhibitor = blocks human WRN helicase; Q14191; WRN helicase unwinding, fluorescent forked duplex, kinetic; Potency, µM (titrated, usually from 114 µM), without a hit: at the top dose activity change, negative = inhibition, most hits filed as inhibitors; 360,000 compounds, 0.46% hits; further: on the % scale 0 is the no-effect control and ±100 the full control effect; nearly all actives have a fitted effect of over 55% in size
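Primary qHTS, 1536-well format. 20 nM WRN + compound, 15 min RT; start with 100 nM forked fluorophore/quencher duplex, 2 mM ATP (final); kinetic read ex 525/em 598 nm.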
Pol iota inh = DNA polymerase iota (human) inhibition; Q9UNA4; Pol iota fluorescent replication assay, 10 min; Potency, µM (doses to about 115 µM), for the others: at the highest dose activity, negative = inhibition, usual class: inhibitors; 390,000 compounds, 1% hits; AID 588590
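Fluorescent replication assay read twice, at 0 min and 10 min after adding 50 nM (final) substrate. Enzyme (10 nM) and compounds were first incubated 15 min at room temperature; enzyme-free buffer wells were negative controls.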
Active calls of the source: *; ! = a repeat was not active; [ ] = another dose, or the depositor's remark. A selection: hits, their analogues and other compounds. The true share with any hit is near 2.4%. The call rests on the fitted dose curve; in most records, active means well fitted curve in the direction sought with a large enough effect; inconclusive means small, poorly fitted or top-dose-only effect, or another doubt; inactive means no such curve, though single readings can be large; an effect the other way counts as inactive or inconclusive. Potency means the concentration at half of the fitted maximal effect.

For CCOC(=O)c1c(NC(=O)CSc2nnc(-c3ccccc3C)n2C)sc(C(C)=O)c1C the results were FEN1 inh inconclusive, POLH inh 35µM*, POLB inh 18%, POLK inh inconclusive, WRN inhibitor inconclusive and Pol iota inh 15%.
`O=C(O)CSc1ncnc2c1oc1ccccc12` gave FEN1 inh -3%, POLH inh 0%, POLB inh 9%, POLK inh -16%, WRN inhibitor -9% and Pol iota inh -1%.
For O=c1nc2n(-c3ccccc3F)c3ccccc3cc-2c(=O)[nH]1 the results were FEN1 inh 0%, POLH inh 1%, POLB inh -7%, POLK inh -3% and Pol iota inh inconclusive.
COCCn1c(=O)c(-c2ccc(Cl)cc2)nc2cnc(N3CCNCC3)nc21 was read as POLK inh 8%[60.1 µM].
`COc1ccc(C)cc1-n1nnc(-c2nc(-c3ccccc3Cl)no2)c1N` gave FEN1 inh -4%, POLH inh 8%, POLB inh -12%, POLK inh 1% and Pol iota inh inconclusive.
`O=C(/C=C/c1ccco1)NC(=S)Nc1cccc(-c2nc3ccccc3s2)c1` gave FEN1 inh -14%, POLH inh inconclusive, POLK inh -23%, WRN inhibitor -25% and Pol iota inh inconclusive.
Screening Oc1ccc(Cl)cc1/C=C/c1ccc2cccc(O)c2n1 returned FEN1 inh inconclusive, POLH inh -24%, POLB inh 1%, POLK inh -5%, WRN inhibitor -8% and Pol iota inh 63%.
Screening COc1ccc(S(=O)(=O)Nc2ccc(F)cc2)cc1N(C)S(=O)(=O)c1ccc(Cl)cc1 returned FEN1 inh -5%, POLH inh -14%, POLB inh -1%, POLK inh -15%, WRN inhibitor -27% and Pol iota inh 89µM*.
`Cc1cccc(C2C3=C(Nc4[nH]n(-c5ccccc5)c(=O)c42)c2ccccc2C3=O)c1` (stereo not given) gave FEN1 inh inconclusive, POLH inh 13µM*, POLB inh inconclusive, POLK inh inconclusive, WRN inhibitor -5%[11.6 µM] and Pol iota inh inconclusive.
`CSc1nc(SCC(=O)NCc2ccco2)c2c3c(sc2n1)CN(C)CC3` gave FEN1 inh -16%, POLH inh inconclusive, POLK inh -23%, WRN inhibitor -23% and Pol iota inh -8%.
Screening NC(=O)c1ccc(NC(=O)Cc2cccs2)cc1 returned FEN1 inh 13%, POLH inh 50µM*, POLB inh 40µM*, POLK inh inconclusive, WRN inhibitor -8%[11.6 µM] and Pol iota inh inconclusive.
`COc1ccc(-c2ccc(SCC(=O)Nc3cccc(C(C)=O)c3)nn2)cc1OC` gave FEN1 inh -29%, POLH inh inconclusive, POLB inh 16µM*, POLK inh inconclusive, WRN inhibitor 5% and Pol iota inh 28µM*.
`O=C(COc1ccccc1C(=O)Nc1cccc(F)c1)Nc1ccc(Br)cc1` gave FEN1 inh 3%, POLK inh 0% and Pol iota inh -10%.
COc1ccc2c(C)nc(N/C(N)=N/S(=O)(=O)c3ccc(C)cc3)nc2c1 was read as FEN1 inh 2%, POLH inh -4%, POLB inh 0%, POLK inh -11%, WRN inhibitor -2% and Pol iota inh 89µM*.
Screening CCOC(=O)c1[nH]c(C)c(C(=O)/C=C/c2ccc(C(=O)O)cc2)c1C returned FEN1 inh 1%, POLH inh 22µM*, POLB inh 39%, POLK inh -14%, WRN inhibitor -17% and Pol iota inh -14%.
Screening Cc1ccc(S(=O)(=O)Cc2ccc(C(=O)N3CCCCCC3)o2)cc1 returned FEN1 inh -14%, POLH inh -3%, POLB inh 12%, POLK inh -5%, WRN inhibitor -1% and Pol iota inh -19%.
Screening CS(=O)(=O)N(CC(=O)Nc1ccccc1)Cc1ccc(Cl)cc1 returned FEN1 inh -6%, POLH inh -3%, POLB inh -11%, POLK inh -14%, WRN inhibitor -1% and Pol iota inh 11%.
For Cc1cc(C)c(S(=O)(=O)/N=C2\C=C(NS(=O)(=O)c3ccccc3)C(=O)c3ccccc32)c(C)c1 the results were FEN1 inh 4%, POLH inh -24%, POLB inh 27%, POLK inh 1%, WRN inhibitor -9% and Pol iota inh inconclusive.
For COc1ccc(OC)c(/C=C/c2c3ccccc3cc[n+]2C)c1 the results were FEN1 inh -15%, POLK inh -20% and Pol iota inh 44%.
COc1ccc(C2C3C=CCC(C)C3C(=O)N2Cc2ccccc2)cc1Cl (stereo not given) was read as FEN1 inh -17%, POLK inh -7% and Pol iota inh -13%.
`NC(=O)CSc1nc2scc(-c3ccco3)c2c(=O)n1-c1ccccc1` gave FEN1 inh inconclusive, POLH inh 79µM*, POLB inh inconclusive, POLK inh 45µM*, WRN inhibitor inconclusive and Pol iota inh 11µM*.
Cc1ccc(-n2nc(C)c3c(C(=O)O)cc(C)nc32)cc1 was read as FEN1 inh 0%, POLH inh 2%, POLB inh 17%, POLK inh -28% and Pol iota inh inconclusive.
`CC(=O)Nc1cccc(NC(=O)CSc2ccc(-c3ccco3)nn2)c1` gave FEN1 inh -12%, POLH inh 18µM*, POLB inh 25µM*, POLK inh inconclusive, WRN inhibitor -24% and Pol iota inh 22µM*.
`C=C1C=C(C(F)(F)F)n2ncc(C(=O)NCc3ccc(F)cc3)c2N1` gave FEN1 inh -17%, POLK inh -17% and Pol iota inh 14%.
`COc1ccc2c(c1)Cc1sc(NC(=O)c3cccc(C)c3)nc1-2` gave FEN1 inh inconclusive, POLB inh 22%, POLK inh -28% and Pol iota inh 8.9µM*.
Screening Cc1cc(C)c2oc(-c3cccc(NC(=O)COc4ccc(Cl)cc4C)c3C)nc2c1 returned FEN1 inh 2%, POLK inh -8% and Pol iota inh -20%.
Screening COc1cc(C2NC(=O)NC(c3ccccc3)=C2C(C)=O)cc(Cl)c1OCC(=O)O (stereo not given) returned FEN1 inh 6%, POLH inh 28µM*, POLB inh 1%, POLK inh -20%, WRN inhibitor 8% and Pol iota inh 37%.
